Out of some 410,000 compounds screened, about 2,000 (0.49%) were called active. Not shown: some 8% with an inconclusive outcome. What follows is part of a selection rich in actives, with near analogues and random picks from the rest. Unmarked numbers belong to inactive results. Calls follow the shape of the full dose curve; tested in HEK293 reporter line.
Potency is read from the fitted curve at half-maximal effect.

This test can be described thus: qHTS Assay for Foot and Mouth Disease Virus Antivirals: Primary Screen against the MLPCN compound library. Also: nearly all actives have a fitted effect of over 55% in size. Conditions: FMDV antiviral cell-based qHTS; series mostly up to 57.9 µM; activity, negative = inhibition: at the top concentration. Background: In qHTS, concentration-response curves come from the screen itself.
`COc1ccc2[nH]cc(CCNc3ccnc(-c4c(C)noc4C)n3)c2c1`: the “activity, negative = inhibition” value is -36.4%.
For the compound `Cc1ccc(-c2nc3cc(NC(=O)C(C)C)ccc3o2)cc1C`, the Potency is 22.4 µM (active).
Take `CCOC(=O)c1sc(NC(=O)c2ccc(S(=O)(=O)N3CCCCC3)cc2)nc1-c1ccccc1`: the “activity, negative = inhibition” value is -41.2%.
The same measure, in the same setting: for `c1ccc(-c2nc3ccccn3c2-c2ccccc2)cc1` the value was -28.6%; for `COc1cc(NC(=O)c2ccc3oc(=O)c(S(=O)(=O)c4ccccc4)cc3c2)cc(OC)c1`, -26.9%; for `Cc1ccc2nc(NC(=O)CSc3nccn3Cc3ccc(F)cc3)sc2c1`, -21.8%.
`CCCCCC(=O)N1CC2(CC(c3cccc(NC(=O)COc4ccc(Cl)cc4)c3)=NO2)C[C@@H]1C(N)=O` (stereo partly drawn): the Potency was 14.1 µM (active).
As to `CCc1ccc(OCc2ccc(C(=O)O)o2)cc1`, the Potency is 10 µM (active).
As for `C=CCOc1ccc(/C=C2/C(=O)ON=C2C)cc1OCC`, the Potency was 31.6 µM (active).
As to `COc1ccc(/C=C/C(=O)Nc2ccccc2)cc1S(=O)(=O)N1CCOCC1`, the Potency is 12.6 µM (active).
As to `Cc1ccc(-c2noc(-c3ccc(N4CCCCC4)c([N+](=O)[O-])c3)n2)cc1`, the “activity, negative = inhibition” value was -32.2%.
`Cc1ccc(CSCC(=O)N2CCN(Cc3ccc4c(c3)OCO4)CC2)cc1`: the “activity, negative = inhibition” value is -35.9%.
Same read-out and setting: with `CCOC(=O)c1sc2nc(CC(=O)OC)nc(N3CCN(c4ccc(OC)cc4)CC3)c2c1C` the figure was -48.5%; with `FC(F)C(F)(F)Oc1cccc(Nc2nccn3c(-c4ccc5ccccc5c4)cnc23)c1`, -35.9%; with `CCc1ccc(C2CC(c3cccc(OC)c3)n3nc(N)nc3N2)cc1` (stereo not drawn), -34.8%.
Still for that read-out and setting: for `CCOc1ccc(S(=O)(=O)N2CCC(n3c(C)nc4cccnc43)CC2)cc1` the value was -46.6%; for `CC(=O)N(Cc1cc2cc(C)ccc2[nH]c1=O)c1cccc(C)c1C`, -31.5%.
For `Cc1cccnc1NC(=O)c1cc2ccccc2oc1=O`, the Potency was 10 µM (active).
Turning to `Cc1cc(C)c2sc(N(CCN(C)C)C(=O)c3c(F)cccc3F)nc2c1`, the “activity, negative = inhibition” value was -30.3%.
The same measure, in the same setting: with `COc1ccc(C(=O)Nc2nc3ccccc3s2)c(OC)c1` the figure was -99.7%; with `COc1ccc(C(=O)Nc2ccc(C)c(S(=O)(=O)N3CCOCC3)c2)cc1S(=O)(=O)N1CCCC1`, -31.5%.
Turning to `CCOC(=O)/C=C/C(=O)Nc1ccc(S(=O)(=O)N2CCCCCC2)cc1`, the “activity, negative = inhibition” value is -33.1%.
Turning to `Cc1cccc(NC(=O)c2ccc3c(=O)n4c(nc3c2)CCCCC4)n1`, the Potency was 12.6 µM (active).
On to `O=C(N/N=C/c1ccc2ncccc2c1)c1ccco1`, for which the Potency was 14.1 µM (active).
As to `CSc1nc2ccccc2n1C(=O)NC1CCCCC1`, the “activity, negative = inhibition” value is -34.5%.
Regarding `O=C(Nc1ccccc1)N1CCCN(c2ccc(C(F)(F)F)cn2)CC1`, the “activity, negative = inhibition” value was -41%.
Same read-out and setting: with `CCOC(=O)c1cc(C)n(CC2CCC(C(=O)Nc3ccc(C(=O)OC)cc3)CC2)c1C` (stereo not drawn) the figure was -31.3%.
Take `C=C(C)C(=O)N1CC2(CC(c3cccc(NC(=O)COc4ccc(Cl)cc4)c3)=NO2)C[C@@H]1C(N)=O` (stereo partly drawn): the “activity, negative = inhibition” value is -30.8%.
On to `COc1ccc(NS(=O)(=O)c2ccc(-n3cccn3)cc2)cc1OC`, for which the “activity, negative = inhibition” value is -26.1%.
As for `COc1ccc(C(=O)NNC(=O)c2ccccn2)cc1`, the “activity, negative = inhibition” value was -98.5%.
Consider `COc1ccc(/C=N/NC(=S)Nc2cc(S(=O)(=O)N3CCOCC3)ccc2N2CCOCC2)cc1O`, for which the “activity, negative = inhibition” value was -34.2%.
As to `Cc1ccc(-n2ncc3c(NC4CCCC4)ncnc32)cc1`, the Potency is 12.6 µM (active).
As for `COc1ccc(NC(=O)CNC(=O)Cn2c(C)cc3ccccc3c2=O)cc1OC`, the “activity, negative = inhibition” value was -31.4%.
Regarding `COc1ccc(-c2cc(=NC(CC(C)C)C(=O)O)c3cc(C)ccc3o2)cc1` (stereo not drawn), the “activity, negative = inhibition” value is 102%.
As to `CCC(=O)N1CCc2cc(S(=O)(=O)CCC(=O)N3CCN(c4ccc(C(C)=O)cc4)CC3)ccc21`, the “activity, negative = inhibition” value is -30.2%.
For `O=C(NCCN1CCC(n2c(=O)[nH]c3ccccc32)CC1)c1ccc(Cl)cc1`, the “activity, negative = inhibition” value is -37.5%.
In the case of `COC(OC)c1ccnc(-c2ccc(OC(=O)c3ccc(F)cc3)cc2)n1`, the “activity, negative = inhibition” value was -38.9%.
Regarding `COc1cccc2cc(-c3nc(-c4ccccc4F)no3)c(=O)oc12`, the “activity, negative = inhibition” value is -45.9%.
On the same count and under the same terms, for `Cc1ccccc1-c1cnc2c(c1)C(=O)N([C@@H](C)CO)C[C@@H](C)[C@H](CN(C)Cc1ccccc1F)O2` the value was -11.7%.
Regarding `C=CCc1ccccc1OCC(O)CN1CCN(c2ccccc2OC)CC1` (stereo not drawn), the “activity, negative = inhibition” value was -34.9%.
Same read-out and setting: for `CC(=O)N1CCc2c(sc3c2c(=O)n(CCc2ccccc2)c(=O)n3Cc2cccc(C)c2)C1` the value was -40.4%; for `O=C(CSc1nc2ccccc2[nH]1)c1ccc(Cl)s1`, 38.3%.
As to `COc1ccccc1NS(=O)(=O)c1cccc(C(=O)N/N=C/c2ccc(N3CCOCC3)cc2)c1`, the “activity, negative = inhibition” value is -31.5%.
Same read-out and setting: for `Cc1ccccc1C(=O)N(Cc1nc(-c2ccc(Cl)cc2)no1)C(C)C` the value was -30.6%.
Take `COc1ccccc1NC(=O)c1c(N=Cc2cccc([N+](=O)[O-])c2)cnn1C`: the “activity, negative = inhibition” value was -31.2%.
`O=C1CCCN2N=C(SCC(=O)Nc3ccc(OC(F)(F)F)cc3)SC2=N1`: the “activity, negative = inhibition” value was -31%.
`COc1ccc(CCNc2nc(-c3ccc(OC)c(OC)c3)cc(C(F)(F)F)n2)cc1OC`: the “activity, negative = inhibition” value is -30.5%.
Regarding `CCn1c(SCC(=O)Nc2cccc(NC(C)=O)c2)nc2c([nH]c3ccccc32)c1=O`, the “activity, negative = inhibition” value was -30.1%.
The same measure, in the same setting: with `COc1ccccc1C(CNC(=O)c1ccc(OCc2c(C)noc2C)cc1)N1CCCC1` (stereo not drawn) the figure was -34.6%.
On to `CC1CCC(C(C)C)C(OC(=O)Cn2c(-c3ccc(Br)cc3)[n+](C)c3ccccc32)C1` (stereo not drawn), for which the Potency is 15.8 µM (active).
Regarding `CC(=O)N1CCN(c2ccc(NC(=O)c3cccc(F)c3)cc2)CC1`, the “activity, negative = inhibition” value is 124%.
`CCn1c(SCCOc2ccc(Cl)cc2)nnc1-c1cccs1`: the “activity, negative = inhibition” value was -32.5%.
On the same count and under the same terms, with `NS(=O)(=O)c1ccc(Nc2nc(-c3ccc(O)cc3O)cs2)cc1` the figure was -33%.
On to `COc1ccc(-c2cc(C(F)(F)F)nc(N3CCN(C)CC3)n2)cc1OC`, for which the “activity, negative = inhibition” value was -35.9%.
In the case of `COc1ccc(C(=O)Nc2ccc(N3CCN(C(=O)c4ccccc4C)CC3)cc2)cc1`, the “activity, negative = inhibition” value was -19.6%.
For the compound `c1ccc(-c2nnc(-c3ccccn3)s2)nc1`, the Potency is 14.1 µM (active).
As to `COc1ccc(-c2c3c(=O)n(C)c(=O)n(C)c3c3c(-c4ccccc4)nc4ccccc4n23)cc1`, the “activity, negative = inhibition” value is -18%.
Same read-out and setting: for `COc1cc(OC)cc(C(=O)Nc2ccc3c(c2)CCCN3C(=O)c2cccs2)c1` the value was -30.8%.
The same measure, in the same setting: with `CCOC(=O)c1nc2ccccc2s1` the figure was 101%.
Take `CCCCCc1nn2cc(-c3ccccc3)nc2s1`: the Potency is 12.6 µM (active).
For `O=C(Nc1ccc2nc(SCCOc3ccccc3)sc2c1)c1ccc2c(c1)OCO2`, the “activity, negative = inhibition” value is -33.5%.
Still for that read-out and setting: for `O=C(CNc1ccc(F)cc1F)NC(=O)NCc1ccco1` the value was -30.5%; for `CCOc1ccc(-n2c(SCc3nc(-c4ccc(OC)cc4)no3)nnc2-c2ccncc2)cc1`, -39.4%.

(Values after PubChem BioAssay AID1347131 (National Center for Advancing Translational Sciences (NCATS), 2019).)
